# Screens: PubChem, National Center for Advancing Translational Sciences (NCATS)
# Gal4-VP16 FLuc – VP16 counterscreen qHTS for inhibitors of ROR gamma transcriptional activity | Drosophila S2 Gal4-VP16 UAS-luciferase, luminescence, 20 h | Potency, µM (top dose mostly 53.6 µM), for inactives: top-dose activity, negative = inhibition, most hits filed as inhibitors | 310,000 compounds, 3.5% hits;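 note: Gal4-VP16 expression switched on by copper sulfate through the metallothionein promoter; nearly all actives have a fitted effect of over 50% in size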
# ELG1 repair inh – qHTS screen for small molecules that inhibit ELG1-dependent DNA repair in human embryonic kidney (HEK293T) cells expressing luciferase-tagged ELG1 | HEK293T ELG1-luciferase reporter, luminescence, 16 h; DNA damage induced by 5-fluorouridine | 330,000 compounds, 2.3% hits | AID 504467, 2011 | Potency, µM (titrated, usually from 46.1 µM), for the others: top-dose activity change, negative = inhibition, actives largely listed as inhibitors; note: nearly all actives have a fitted effect of over 55% in size
#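 Cells (2,000 per well) received 5-fluorouridine plus test compound or DMSO and were incubated 16 hr at 37 °C, 5% CO2. Luciferase activity was read by luminescence 30 min after ONE-Glo addition; signal suppression marked inhibition of damage-induced ELG1 function.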
# TDP1 cell CPT – qHTS for Inhibitors of human tyrosyl-DNA phosphodiesterase 1 (TDP1): qHTS in cells in presence of CPT; Potency, µM (titrated, usually from 46.2 µM), without a hit: at the top dose activity change, negative = growth inhibition, usual class: inhibitors; 420,000 compounds, 12% hits; chicken DT40 Tdp1-/-;hTDP1 cells + 20 nM CPT, ATP luminescence, 48 h; note: nearly all actives have a fitted effect of over 55% in size
#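 Cell growth measured by CellTiter-Glo luminescence after a minimum 48 h, 37 C compound exposure with 20 nM CPT in Tdp1-knockout DT40 cells stably expressing hTDP1, seeded 400/well; qHTS titration format.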
# TDP1 cell noCPT – qHTS for Inhibitors of human tyrosyl-DNA phosphodiesterase 1 (TDP1): qHTS in cells in absence of CPT. Potency, µM (highest dose often 46.2 µM), inactives show top-dose activity change, negative = growth inhibition, most hits filed as inhibitors. DT40 Tdp1-/- hTDP1 cells, no CPT, ATP luminescence, 48 h. 420,000 compounds, 15% hits; note: nearly all actives have a fitted effect of over 55% in size
#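 Cells were dispensed at 400 per well, compounds added by pin tool, plates incubated ≥48 hr at 37 °C, then CellTiter-Glo added for 30 min at room temperature before luminescence reading. Line: DT40 Tdp1-/- complemented with hTDP1; camptothecin omitted.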
# RORgamma inh – qHTS for inhibitors of ROR gamma transcriptional activity; Nuclear receptor ROR-gamma (Mus musculus), P51450; 310,000 compounds, 5.4% hits; Potency, µM (top dose mostly 53.6 µM), for the others: at the highest dose activity change, negative = inhibition, most hits filed as inhibitors; Drosophila S2 Gal4-RORgamma UAS-luciferase reporter, 20 h; note: nearly all actives have a fitted effect of over 60% in size
# Target sequence (P51450 whole entry, looked up, the tested form may be a part): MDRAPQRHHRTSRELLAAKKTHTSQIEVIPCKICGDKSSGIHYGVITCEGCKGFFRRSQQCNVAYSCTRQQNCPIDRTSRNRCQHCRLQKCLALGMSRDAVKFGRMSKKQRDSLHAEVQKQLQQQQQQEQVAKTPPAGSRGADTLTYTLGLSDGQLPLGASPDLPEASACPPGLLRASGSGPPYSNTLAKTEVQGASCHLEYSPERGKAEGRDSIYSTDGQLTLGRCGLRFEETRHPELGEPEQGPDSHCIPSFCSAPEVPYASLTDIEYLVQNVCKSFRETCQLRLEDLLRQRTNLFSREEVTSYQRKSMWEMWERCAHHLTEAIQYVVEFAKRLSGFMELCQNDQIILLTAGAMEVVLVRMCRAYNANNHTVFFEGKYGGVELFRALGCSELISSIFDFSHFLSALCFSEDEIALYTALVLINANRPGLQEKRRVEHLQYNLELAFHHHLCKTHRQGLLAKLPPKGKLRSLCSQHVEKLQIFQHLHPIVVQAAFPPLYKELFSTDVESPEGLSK
#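 In this cell-based reporter format, copper sulfate (700 uM final) drives Gal4–ROR gamma fusion expression from a metallothionein promoter in Drosophila Schneider cells; compounds preincubated 1 hr, reporter read after 20 hr at ambient temperature.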
# 12-LOX inh – Primary qHTS assay for inhibitors of human arachidonate 12S-lipoxygenase (ALOX12): Round 2. Polyunsaturated fatty acid lipoxygenase ALOX12 (Homo sapiens), P18054. AID 1671190, 2021. 580,000 compounds, 1.1% hits. purified 12hLO, xylenol orange hydroperoxide absorbance. Potency, µM (top dose mostly 108 µM), without a hit: at the top dose activity change, negative = inhibition, most hits filed as inhibitors
#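 Hydroperoxide product was detected by ferrous iron/xylenol orange as the 573 to 405 nm absorbance ratio. Arachidonic acid at 40 uM (final) was turned over for 30 min at room temperature by 150 nM human 12hLO, pH 7.0 Hepes buffer, after 15 min compound preincubation.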
# The depositor's hits bear a star; i = inactive; ? = inconclusive; . = no result given; [ ] = dose if it differs, or a comment. The list is not random: actives were taken first. Their share in the collection is about 15%. Calls come from the whole dose curve; as a rule, active = well fitted curve in the direction sought with a large enough effect; inconclusive = small, poorly fitted or top-dose-only effect, or another doubt; inactive = no such curve, though single readings can be large; an effect the other way counts as inactive or inconclusive. % is set by controls: 0 for no effect and ±100 for the full control effect; potency is the fitted concentration of half-maximal effect.
SMILES,Gal4-VP16 FLuc,ELG1 repair inh,TDP1 cell CPT,TDP1 cell noCPT,RORgamma inh,12-LOX inh
OC(c1cc(-c2ccc(C(F)(F)F)cc2)nc(C(F)(F)F)c1)C1CCCCN1 (stereo not drawn),22.4µM*,?,1.64µM*,6.51µM*,?,?
CCc1noc(-c2cn(C3CCN(C(=O)c4ccc5c(c4)OCO5)C3)nn2)n1 (stereo not drawn),.,.,.,.,.,2.7%
C=C(C)CNC(=S)N/N=C(\C)c1ccc(OC)cc1,5.01µM*,4.7%,3.66µM*,2.91µM*,2.24µM*,?
CC(Sc1ccccc1)C(=O)NC1CCCCC1 (stereo not drawn),.,.,.,.,.,-12.3%
COc1ccc(CN=C2NC(=O)CC(C(=O)Nc3ccc(Cl)cc3)S2)cc1 (stereo not drawn),-2.0%,-5.6%,20.6µM*,13µM*,?,-5.2%
COc1ccc(C(CCN2CCCC2)c2c(OC)cc(OC)c3c(-c4ccccc4)cc(=O)oc23)cc1 (stereo not drawn),?,4.3%,?,16.4µM*,?,?
CCOC(=O)C1(Cc2cccc(OC)c2)CCN(Cc2ccc(C)s2)CC1,-14.7%,?,20.6µM*,18.4µM*,-5.2%,-2.3%
C=CCCN(Cc1ccc(OC)cc1)S(=O)(=O)c1ccccc1Br,-0.4%,.,.,.,-14.5%,.
CCc1ccccc1N(C)C(=O)c1cn(-c2cccc(OC)c2)c(=O)c2ccccc12,.,.,14.6µM*,16.4µM*,.,-28.1%
CCOC(=O)C1(Cc2cccc(OC)c2)CCN(Cc2ccccc2OC)CC1,-5.5%,?,-24.5%,?,-21.3%,2.0%
O=C(Nc1ccc(Cl)cn1)c1cccc2c(Br)cccc12,24.2%,?,?,14.6µM*,-5.7%,11.6%
O=C1NC(c2cccc3ccccc23)Nc2ccccc21 (stereo not drawn),.,.,0.581µM*,0.92µM*,.,?
O=C(CCS(=O)(=O)c1ccccc1)Nc1ccc(-c2nc3ccccc3s2)cc1,5.62µM*,?,11.2%,-5.5%,?,-18.4%
COCC1CN(S(=O)(=O)c2ccc3c(c2)CCCC3)CC12CCNCC2 (stereo not drawn),.,.,.,.,.,33.3%
CN1CCN(C2=Cc3ccc(Cl)cc3Sc3ccc(F)cc32)CC1,-9.7%,-20.8%,23.1µM*,20.6µM*,12.4%,-25.1%
CSc1nc(NCc2ccco2)c2sc3nc(C(C)C)c4c(c3c2n1)CC(C)(C)OC4,-4.4%,?,-10.8%,-22.3%,-13.8%,-63.9%
COc1ccccc1NS(=O)(=O)c1cc(NC(=O)C2CCCC2)ccc1N1CCOCC1,2.5%,17.6%,14.6µM*,?,-3.1%,-28.1%
COC(=O)CCC1(C)C(=C(C)C)CCC(C)C1COc1ccc2ccc(=O)oc2c1 (stereo not drawn),.,.,.,.,.,3.5%
CCOC(=O)N1CCC(Nc2c(-c3ccccc3)c(=O)c2=O)CC1,1.5%,-15.0%,?,23.1µM*,16.3%,-12.3%
O=C1NC(C(=O)Nc2ccccc2)Cn2cccc21 (stereo not drawn),.,.,.,.,.,18.0%
CCOC(=O)c1cc(C#N)c(SCc2cccc3ccccc23)nc1C,6.2%,3.6%,-5.8%,?,11.0%,6.0%
COc1ccc(-c2cc3nc(C4CCN(C(=O)OC(C)(C)C)CC4)c(C(=O)Nc4cc(Cl)cc(Cl)c4)cn3n2)cc1,.,.,-35.2%,?,.,1.1%
CN1CCN(c2ncc3nc(-c4cc(F)cc(F)c4)c(=O)n(Cc4cccs4)c3n2)CC1,-1.1%,.,3.0%,-11.2%,0.1%,17.8µM*
Cc1cccc(CN2CCN([C@H]3CS(=O)(=O)N[C@@H]3COCc3ccccc3)CC2)c1,.,.,18.4µM*,16.4µM*,.,-10.4%
CC1(Cc2ccc(F)cc2)C(=O)Nc2ccc(-c3cccnc3)cc21 (stereo not drawn),.,.,23.1µM*,10.3µM*,.,-1.4%
SMILES,Gal4-VP16 FLuc,ELG1 repair inh,TDP1 cell CPT,TDP1 cell noCPT,RORgamma inh,12-LOX inh
O=C(Nc1cccnc1)c1ccccc1-c1ccccc1,-0.7%,6.5%,?,13.9%,12.8%,-5.2%
CC1(C)CC(=O)C2=C(C1)N1C(=C(C#N)C2c2ccc(Cl)cc2)N=C(N)c2ccccc21 (stereo not drawn),-21.3%,-26.1%,?,20.6µM*,?,?
COC(=O)c1cccc(C23CC4(C2)[C@H](CN(Cc2ccc(C(F)(F)F)cc2)[C@@H]4c2ccccc2)C3c2ccc(C(F)(F)F)cc2)c1 (stereo partly drawn),-12.6%,-6.7%,?,?,-17.2%,-21.8%
O=C(NC1CCc2n[nH]c(=O)n2CC1)c1ccoc1 (stereo not drawn),.,.,.,.,.,2.6%
CCOC(=O)c1cnc(-n2nc(C)cc2C)nc1NNc1nc(C)cc(C)n1,?,11.6µM*,-4.3%,-22.6%,3.98µM*,i
COc1ccc(Cl)cc1NC(=O)c1cc(=O)c2cc(C)ccc2o1,.,.,.,.,.,3.0%
Cc1ccc(S(=O)(=O)N2CCOCC2)cc1N/N=C(\C#N)c1nc2ccccc2[nH]1,12.5%,8.2µM*,?,25.9µM*,?,-0.5%
CCOC(=O)c1c(CN2CCOCC2)oc2ccc(OC(C)=O)cc12,-3.0%,-13.6%,10.0%,2.6%,2.6%,0.0%
Cc1ccc(S(=O)(=O)NCC(=O)OCc2csc(-c3ccccc3)n2)cc1,15.6%,?,?,?,10.6%[10 µM],?
CC(=O)/C=C/n1c(=S)oc2ccccc21,3.16µM*,?,0.82µM*,0.651µM*,2.82µM*,-3.3%
Cc1ccc(CC(=O)Nc2nnc(-c3ccc(F)cc3)o2)c(C)c1,3.16µM*,-20.3%,?,16.4µM*,2.51µM*,.
COc1cccc(-n2nnnc2S(C)(=O)=O)c1,5.01µM*,?,2.06µM*,2.59µM*,3.16µM*,.
Cc1ccc(S(=O)(=O)N2CCN(Cc3ccccc3C(F)(F)F)CC2)cc1,4.5%,-6.4%,-9.0%,-32.7%,14.4%,1.12µM*
CCc1cccc(C)c1Nc1c(-c2cccc(O)c2)nc2nc(C)cc(C)n12,.,.,?,?,.,3.3%
CCc1nc2ccc(C(=O)NCCc3ccccn3)cn2c1N(C)Cc1ccc(N(C)C)cc1,.,.,?,?,.,6.0%
CN1C[C@H](NCc2nccn2C)CCC[C@@H](C(=O)N(C)Cc2cccnc2)CC1=O,.,.,.,.,.,-5.8%[176 µM]
Cc1cn2c(=O)cc(COc3cccc(NC(=O)c4ccc(C(C)(C)C)cc4)c3)nc2s1,.,.,16.4µM*,16.4µM*,.,-13.1%
CCOC(=O)/C(O)=C(\C#N)c1nc2ccccc2[nH]1,-5.6%,16.2%,-9.7%,-20.2%,?,3.2%
CCOC(=S)SCc1cn2ccc(C)cc2n1,?,7.9%,?,?,14.1µM*,-19.2%
